Common to all, as to assay: qHTS profiling for inhibitors of Plasmodium falciparum proliferation (AID 504749); further: nearly all actives have a fitted effect of over 60% in size
Background: Quantitative high-throughput screening tests each substance at several concentrations.

The subject of experiment [1] is AA1029. The following applies: P. falciparum in erythrocytes, SYBR Green DNA, 72 h; series mostly up to 28.7 µM. In short, it runs like this: (§1)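 Parasite proliferation within erythrocytes, 72 h exposure. Endpoint: SYBR Green I fluorescence after overnight lysis at room temperature. Controls: 0.29 uM artemisinin, DMSO.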
Experiment [2] deals with AS120. The following applies: P. falciparum in erythrocytes, SYBR Green DNA, 72 h; series mostly up to 28.7 µM. The procedure, abridged:
as §1

The subject of experiment [3] is CP185. The following applies: P. falciparum in erythrocytes, SYBR Green DNA, 72 h; series mostly up to 28.7 µM. In short, it runs like this: as §1
Experiment [4] has as its system CP191. The following applies: P. falciparum in erythrocytes, SYBR Green DNA, 72 h; series mostly up to 28.7 µM. The procedure, abridged:
as §1

Experiment [5] deals with CP215. The following applies: P. falciparum in erythrocytes, SYBR Green DNA, 72 h; series mostly up to 28.7 µM. The procedure, abridged:
as §1

For experiment [6], the system named is CP237. The following applies: P. falciparum in erythrocytes, SYBR Green DNA, 72 h; series mostly up to 28.7 µM. In short, it runs like this: as §1
Experiment [7] relates to CP238. The following applies: P. falciparum in erythrocytes, SYBR Green DNA, 72 h; series mostly up to 28.7 µM. In short, it runs like this:
as §1

Experiment [8] relates to CP291. The following applies: P. falciparum in erythrocytes, SYBR Green DNA, 72 h; series mostly up to 28.7 µM. In short, it runs like this: as §1
Experiment [9] relates to CP305. The following applies: P. falciparum in erythrocytes, SYBR Green DNA, 72 h; series mostly up to 28.7 µM. The procedure, abridged: as §1
The test system of experiment [10] is CP315. The following applies: P. falciparum in erythrocytes, SYBR Green DNA, 72 h; series mostly up to 28.7 µM. In short, it runs like this: as §1
Experiment [11] deals with CP325. The following applies: P. falciparum in erythrocytes, SYBR Green DNA, 72 h; series mostly up to 28.7 µM. In short, it runs like this:
as §1

The test system of experiment [12] is CP329. The following applies: P. falciparum in erythrocytes, SYBR Green DNA, 72 h; series mostly up to 28.7 µM. The procedure, abridged:
as §1

In experiment [13] the test system is DIV17. The following applies: P. falciparum in erythrocytes, SYBR Green DNA, 72 h; series mostly up to 28.7 µM. In short, it runs like this: as §1
In experiment [14] the test system is DIV30. The following applies: P. falciparum in erythrocytes, SYBR Green DNA, 72 h; series mostly up to 28.7 µM. In short, it runs like this:
as §1

In experiment [15] the test system is GB4. The following applies: P. falciparum in erythrocytes, SYBR Green DNA, 72 h; series mostly up to 28.7 µM. The procedure, abridged: as §1
The subject of experiment [16] is P93_24. The following applies: P. falciparum in erythrocytes, SYBR Green DNA, 72 h; series mostly up to 28.7 µM. In short, it runs like this:
as §1

Experiment [17] concerns P94_40. The following applies: P. falciparum in erythrocytes, SYBR Green DNA, 72 h; series mostly up to 28.7 µM. In short, it runs like this:
as §1

Experiment [18] has as its system TAB109. The following applies: P. falciparum in erythrocytes, SYBR Green DNA, 72 h; series mostly up to 12.8 µM. The procedure, abridged: as §1
For experiment [19], the system named is TAB165. The following applies: P. falciparum in erythrocytes, SYBR Green DNA, 72 h; series mostly up to 28.7 µM. The procedure, abridged: as §1
The subject of experiment [20] is CP201. The following applies: P. falciparum in erythrocytes, SYBR Green DNA, 72 h; series mostly up to 28.7 µM. The procedure, abridged:
as §1

Results filed as inconclusive are left out. Calls of active or inactive are those of the source. The call rests on the fitted dose curve; in most records, active means well fitted inhibition curve with a large enough effect; inconclusive means small, poorly fitted or top-dose-only effect; inactive means flat fitted curve, though single readings scatter.

The record followed here is PubChem BioAssay (NCATS).
Potency means the concentration at half of the fitted maximal effect.

Turning to `C[N+]1([O-])[C@@H]2CC[C@H]1CC(OC(=O)[C@@H](CO)c1ccccc1)C2` (stereo not given in full), the Potency entry in experiment [1], in experiment [2], in experiment [3], in experiment [4], in experiment [5] and in experiment [6] was “inactive” throughout. The Potency entry in experiment [7], in experiment [8], in experiment [9], in experiment [10], in experiment [11] and in experiment [12] was “inactive” each time. In addition, the Potency entry in [13], in experiment [14], in [15], in experiment [16], in experiment [17] and in experiment [18] was “inactive” throughout. Moreover, the Potency entry in experiment [19] was “inactive”.
Turning to `CC1=C2[C@@H]3OC(=O)[C@@H](C)[C@@H]3CC[C@]2(C)C=CC1=O`, the Potency result in [20], in [5], in experiment [6], in experiment [8], in experiment [9] and in [10] was “inactive” throughout. In addition, the Potency entry in [11], in experiment [12], in experiment [13], in experiment [14], in experiment [15] and in experiment [17] was “inactive” each time.
With `CC(C)c1c(CN(C)[C@@H](C)Cc2ccccc2)n(C)n(-c2ccccc2)c1=O`, the Potency result in experiment [1], in experiment [2], in [3], in [4], in experiment [20] and in experiment [5] was “inactive” in each case. In addition, the Potency result in experiment [6], in experiment [7], in [8], in experiment [9], in experiment [10] and in experiment [11] was “inactive” in each case. Further, the Potency result in [12], in experiment [13], in experiment [14], in [15], in [16] and in experiment [17] was “inactive” in each case. Besides, the Potency entry in experiment [18] and in experiment [19] was “inactive” each time.
For the compound `N[C@H]1C[C@H]1c1ccccc1`, the Potency entry in [1], in experiment [2], in [3], in [4], in experiment [20] and in experiment [5] was “inactive” throughout. Also, the Potency result in experiment [6], in experiment [7], in experiment [8], in [9], in [10] and in experiment [11] was “inactive” each time. Also, the Potency result in [12], in experiment [13], in experiment [14], in experiment [15], in experiment [16] and in experiment [17] was “inactive” in each case. Besides, the Potency result in experiment [18] and in experiment [19] was “inactive” each time.
As for `CN[C@@H](C)[C@H]1CC[C@@H](N)[C@@H](O[C@@H]2[C@@H](O)[C@@H](O[C@H]3OC[C@@](C)(O)[C@@H](NC)[C@@H]3O)[C@H](N)C[C@@H]2N)O1` (tested in a mixture with another compound), the Potency entry in [1], in [2], in experiment [3], in experiment [4], in experiment [20] and in [6] was “inactive” throughout. The Potency entry in [7], in [8], in [9], in [10], in experiment [11] and in experiment [12] was “inactive” in each case. Besides, the Potency result in experiment [13], in [14], in experiment [15], in [16], in experiment [17] and in experiment [18] was “inactive” throughout. Further, in experiment [19], the Potency entry was “inactive”.
On to `C[C@@H]1O[C@H](O[C@@H]2C=C3CC[C@H]4[C@@H](CC[C@]5(C)[C@@H](c6ccc(=O)oc6)CC[C@]45O)[C@@]3(C)CC2)[C@@H](O)[C@H](O)[C@@H]1O`, for which the Potency entry in experiment [1], in [2], in experiment [3], in [4], in experiment [20] and in experiment [5] was “inactive” each time. For the same compound, the Potency entry in [6], in [7], in experiment [8], in experiment [9], in [10] and in experiment [11] was “inactive” in each case. Also, the Potency result in [12], in experiment [13], in [14], in experiment [15], in experiment [16] and in experiment [17] was “inactive” in each case. In addition, the Potency result in experiment [18] and in experiment [19] was “inactive” each time.
`CC[C@]1(c2cccc(O)c2)CCCCN(C)C1`: the Potency result in experiment [4], in experiment [20], in [10], in experiment [16] and in experiment [18] was “inactive” each time. Further, the Potency in experiment [6] is 3.16 µM (active); in experiment [15] it was 4.55 µM (active).
Turning to `Clc1ccc([C@@H](OCCN2CCCCC2)c2ccccc2)cc1`, the Potency result in experiment [3], in experiment [20], in [6], in experiment [7], in experiment [8] and in experiment [10] was “inactive” in each case. Further, the Potency entry in experiment [12] was “inactive”. Besides, the Potency is 4.55 µM (active) in experiment [13], 5.73 µM (active) in experiment [15], 3.55 µM (active) in [16] and 3.55 µM (active) in experiment [17].
On to `C[C@H](NC(C)(C)C)C(=O)c1cccc(Cl)c1`, for which the Potency entry in experiment [1], in [2], in experiment [3], in experiment [4], in experiment [20] and in experiment [5] was “inactive” throughout. Further, the Potency entry in experiment [7], in experiment [8], in experiment [9], in experiment [10], in [11] and in experiment [12] was “inactive” throughout. The Potency entry in experiment [14], in experiment [15], in experiment [16], in [17], in experiment [18] and in experiment [19] was “inactive” in each case.
In the case of `COc1cc(N)c(Cl)cc1C(=O)N[C@@H]1CN2CCC1CC2`, the Potency entry in experiment [1], in [2], in [3], in experiment [4], in experiment [20] and in experiment [5] was “inactive” each time. Further, the Potency result in experiment [6], in experiment [7], in experiment [8], in [9], in experiment [10] and in experiment [11] was “inactive” each time. Besides, the Potency result in experiment [12], in [13], in experiment [14], in experiment [15], in [16] and in experiment [17] was “inactive” each time. Further, the Potency result in experiment [18] and in experiment [19] was “inactive” each time.
For `CC(=O)O[C@H]1CC[C@@]2(C)C(=CC[C@@H]3[C@H]2CC[C@]2(C)C(=O)CC[C@H]32)C1`, the Potency result in experiment [1], in [2], in experiment [3], in [4], in experiment [20] and in [5] was “inactive” throughout. The Potency result in experiment [6], in experiment [7], in [8], in experiment [9], in experiment [10] and in experiment [11] was “inactive” each time. Further, the Potency entry in [12], in experiment [13], in experiment [14], in [15], in experiment [16] and in [17] was “inactive” in each case. For the same compound, the Potency result in [18] and in [19] was “inactive” in each case.
For `CCC(C)C1O[C@]2(C=CC1C)CC1CC(C/C=C(\C)[C@H](OC3CC(OC)C(O[C@H]4CC(OC)[C@@H](O)C(C)O4)C(C)O3)[C@@H](C)/C=C/C=C3\COC4C(O)C(C)=C[C@H](C(=O)O1)[C@@]34O)O2` (stereo not given in full), the Potency is 11.2 µM (active) in [1]; 10 µM (active) in experiment [2]; 11.2 µM (active) in [3]; 7.94 µM (active) in experiment [4]; 16.9 µM (active) in experiment [20]; 13.5 µM (active) in [5]. The Potency in experiment [8] is 10.7 µM (active); in experiment [9], 12 µM (active); in experiment [12], 9.53 µM (active); in [13], 12 µM (active); in experiment [15], 13.5 µM (active); in experiment [17], 10 µM (active). For the same compound, the Potency is 8.91 µM (active) in experiment [18] and 12.6 µM (active) in experiment [19].
Consider `O=C1C=C2C=CC3C[C@@]2(O1)C1CCCCN31` (stereo not given in full), for which the Potency is 12.6 µM (active) in [1]; 10 µM (active) in experiment [2]; 10 µM (active) in experiment [4]; 10.7 µM (active) in experiment [5]; 5.01 µM (active) in experiment [6]; 11.2 µM (active) in experiment [7]. Besides, the Potency in [10] was 16.9 µM (active); in experiment [13], 15.1 µM (active); in experiment [14], 13.5 µM (active); in experiment [16] it was 12.6 µM (active); in experiment [17], 8.91 µM (active); in [18], 5.01 µM (active). Further, the Potency in experiment [19] was 11.2 µM (active).
For the compound `C=CC1CN2CCC1CC2C(OC(=O)OCC)c1ccnc2ccc(OC)cc12` (stereo not given), the Potency in experiment [1] was 5.01 µM (active); in [2] it was 7.94 µM (active); in experiment [3] it was 8.91 µM (active); in [4] it was 5.01 µM (active); in [5], 12 µM (active); in experiment [6] it was 7.08 µM (active). Further, the Potency was 8.91 µM (active) in [7]; 12 µM (active) in [8]; 9.53 µM (active) in [9]; 13.5 µM (active) in experiment [11]; 13.5 µM (active) in experiment [13]; 9.53 µM (active) in experiment [14]. Moreover, the Potency in experiment [15] is 4.78 µM (active); in experiment [16] it was 7.94 µM (active); in [17], 3.55 µM (active); in [18] it was 4.47 µM (active); in experiment [19], 0.501 µM (active).
